Screening data as filed in PubChem.
HSP90 refold inh: inhibitors of HSP90 luciferase refolding in rabbit reticulocyte lysate; inhibition, % at 5.6 µM; 290,000 tested, 0.91% active; AID 1789; luciferase refolding luminescence, 3 h;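 active = inhibition above the screen-wide mean plus 3 SD, computed separately per campaign, cut at about 16% in these data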;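 note: 0% = DMSO wells and 100% = 60 µM geldanamycin wells; inhibitors lower the luminescence because luciferase stays unfolded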
HSF1 inh: HSF1 inhibition; NIH3T3-HGL HSE-luciferase, MG132-induced, luminescence 8 h; hits give low values; activity change, negative = inhibition, % at 7.5 µM (by protocol); 300,000 tested, 0.77% active;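 active = more than half of replicate wells show activity change below -50%, luminescence cut by over half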;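 note: luciferase reports HSF-1 transcriptional activity via heat shock element; 0% = median of DMSO wells and -100% = zero luminescence signal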
Platelet DG rel: platelet dense granule release activity. inhibition, %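 (compounds screened at 7.5 µM in platelet-rich plasma)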. human platelet-rich plasma, SFLLRN dense granule ATP release, luminescence. 300,000 tested, 0.22% active;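 active = mean replicate score, as percent of positive control, at or above 50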
MPTP block: blocks calcium-induced mitochondrial swelling | isolated mouse mitochondria, Ca2+ swelling absorbance, 30 min | inhibition, % at 10 µM | 360,000 tested, 1.4% active;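 active = inhibition of 50% or more, scaled per plate between neutral and stimulator controls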;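 note: 0% = DMSO wells given calcium and 100% = 1 mM EGTA wells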
HSF-1 act: increases HSF-1 driven luciferase reporter signal; 300,000 tested, 1.7% active; activation, % at 9 µM; AID 504408; NIH3T3-HGL HSF-1 luciferase reporter, MG132, 8 h; 100% = twice DMSO control signal;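 active = mean replicate activation of at least 50% with a set share of replicates each reaching 50%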;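 note: 0% = median of the neutral control wells and 100% = twice that signal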
dFosB act-1: mouse delta FosB homodimer activation; P13346; purified delta FosB, TAMRA-CDK5 oligo fluorescence polarization; percent of positive-control signal above neutral wells; activation, % at 25 µM; 340,000 tested, 0.99% active;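 active = mean activation above about 17%, with every replicate also reaching it, limit read from the data, passing the limit was not always enough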
Target sequence (P13346 whole entry, looked up): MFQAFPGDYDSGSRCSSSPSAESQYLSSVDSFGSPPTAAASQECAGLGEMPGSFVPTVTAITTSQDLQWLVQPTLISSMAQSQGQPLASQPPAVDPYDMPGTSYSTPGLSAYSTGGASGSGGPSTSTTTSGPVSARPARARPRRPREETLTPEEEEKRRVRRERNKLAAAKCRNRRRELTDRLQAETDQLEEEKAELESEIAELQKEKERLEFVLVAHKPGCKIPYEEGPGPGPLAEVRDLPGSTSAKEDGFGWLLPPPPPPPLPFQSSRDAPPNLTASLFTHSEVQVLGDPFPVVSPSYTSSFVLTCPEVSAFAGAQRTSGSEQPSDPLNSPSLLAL
dFosB act-2: enhances mouse delta FosB homodimer binding to DNA. AID 588690. purified delta FosB, TAMRA-CDK5 oligo fluorescence polarization; normalised: neutral wells 0, positive control 100. activation, % at 24.9 µM. 2,400 tested, under 10 active. shares compounds with dFosB act-1;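 active = highest replicate activation at or above 34% and every replicate reaching that threshold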;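 note: higher polarization means more probe DNA bound by delta FosB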
* = called active by the depositor; / = not tested or not shown. A selection: hits, their analogues and other compounds. The true share with any hit is near 4.9%.

SMILES	HSP90 refold inh	HSF1 inh	Platelet DG rel	MPTP block	HSF-1 act	dFosB act-1	dFosB act-2
Cc1cc(C)nc(NC(=O)c2ccc3c(c2)OCO3)c1	1	19	17	/	12	/	/
CC1(C)CC(=O)C(CSC(=O)c2ccccc2)C(=O)C1	/	/	/	-2	/	/	/
O=C(CSc1nc(C2CC2)nc2c1cnn2-c1ccccc1)Nc1c[nH]c(=O)[nH]c1=O	1	-2	3	0	-7	127*	3
CCCC(=O)Nc1cc(C)c2c(=O)oc3ccccc3c2n1	/	-2	-4	0	4	-42	/
COc1cccc(NC(=S)N(CCCN2CCCC2)Cc2ccco2)c1	-4	6	-6	-3	45	-1	/
O=C(Nc1nnc(-c2ccccc2SCc2ccccc2)s1)Nc1ccccc1F	3	3	-3	1	8	91*	-8
Cc1nn(C)cc1/C=N/NC(=S)Nc1ccc(Cl)cc1Cl	1	6	5	1	10	34*	5
Nc1nonc1-n1nnc(C(=O)N/N=C/c2ccc3c(c2)OCO3)c1CSc1ccccc1	-6	4	4	0	5	36*	0
COc1ccc(C(=O)OC2CCCCC2CN(C)C)cc1 (configuration not stated)	1	-9	7	1	-29	-1	/
COc1ccc(/C=N/NC(=O)c2nnn(-c3nonc3N)c2-c2cccc(OC)c2)cc1	0	-3	17	-2	-6	-1	/
CCOC(=O)CSc1nnc(NC(=O)c2ccc3c(c2)OCO3)s1	10	-17	1	1	-25	41*	1
C[C@@H](NC(=O)Cn1cnc2c(NCc3ccccc3)ncnc21)c1cccc2ccccc12	/	/	/	0	/	38*	-2
O=S(=O)(c1ccc(Br)cc1)N1CCN(c2ccc3nnc(-c4ccccc4)n3n2)CC1	1	-8	-9	1	1	38*	0
O=S(=O)(Cc1ccccc1Cl)NCCc1ccc(F)cc1	3	11	-5	1	7	-4	/
CC(=O)Oc1c(C)c2c3c(c1OC(C)=O)[C@@H](C)CC[C@@H]3[C@@H](C)C[C@H]2C=C(C)C	/	/	/	2	/	-7	/
NC(=O)CSc1nnc(-c2ccccn2)n1Cc1ccco1	2	-4	-1	2	-3	1	/
CCOc1ccc(-n2c(SCC(=O)N3CCc4ccccc43)nnc2-c2c[nH]c3ccccc23)cc1	1	-3	-1	0	2	27*	4
COc1cc(-c2ccc3oc(-c4ccsc4)cc(=O)c3c2)cc(OC)c1OC	/	/	/	0	/	44*	-12
O=C(/C=C/c1ccc(Cl)cc1)NCCSc1ccccc1	0	9	3	45	20	-6	/
CCOC(=O)c1cnn(-c2ccc(F)cc2)c1N	-4	-2	8	0	8	-12	/
COC(=O)c1ccc(NC(=O)c2ccc(F)cc2)o1	1	0	1	1	0	-8	/
COc1ccc(C2=NN(Cc3ccccc3)C3C(=O)NC(=O)C23)cc1 (configuration not stated)	1	2	1	0	12	-4	/
Cc1cccc(Nc2nnc(SCC(=O)NC3CCCc4ccccc43)s2)c1 (configuration not stated)	3	5	4	2	19	21*	-3
CN(C)c1nc(NCc2ccccc2)nc(SCC(=O)Nc2ccccc2)n1	0	2	2	7	13	-8	/
Cc1ccccc1C(=O)NNC(=O)CSc1nc(-c2ccccc2)cc(=O)[nH]1	1	0	1	0	12	40*	4
O=C(NCc1ccccc1F)c1ccc2c(c1)OCO2	6	6	-8	-3	-1	2	/
